Reference: PubChem BioAssay AID1347428 (National Center for Advancing Translational Sciences (NCATS), 2020)
Among all 91,000 compounds or so, about 290 (0.32%) were called active. Inconclusive results (about 7%) are left out. Calls come from the whole dose curve; as a rule, active = well fitted inhibition curve with a large enough effect; inconclusive = small, poorly fitted or top-dose-only effect; inactive = no such curve, though single readings can be large or run the other way. Shown is part of a subset that was picked to be rich in actives. A call without a number means that no potency is given here.

target: Single-stranded DNA cytosine deaminase (Homo sapiens) (UniProt Q9GZX7); test: Primary qHTS assay for inhibitors of Activation Induced Cytidine Deaminase (AID): AID signal; details: AID deamination FRET fluorescence, UDG-coupled, 4 h; series mostly up to 115 µM; note: nearly all actives have a fitted effect of over 25% in size
Potency is the fitted concentration of half-maximal effect.

Chain of Single-stranded DNA cytosine deaminase (Homo sapiens) (Q9GZX7 whole entry, looked up): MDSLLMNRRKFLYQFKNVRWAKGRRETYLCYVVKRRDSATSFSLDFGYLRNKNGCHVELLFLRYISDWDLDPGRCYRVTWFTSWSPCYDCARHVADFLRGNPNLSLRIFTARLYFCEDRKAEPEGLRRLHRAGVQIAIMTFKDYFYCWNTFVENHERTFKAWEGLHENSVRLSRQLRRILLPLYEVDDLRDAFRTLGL

Row | Structure (SMILES) | Potency
1 | Cc1ccc(OCCSc2nnc(COc3ccccc3Cl)n2C)cc1 | inactive
2 | c1ccc2cc(OCCSc3ccc4ccccc4n3)ccc2c1 | inactive
3 | O=C(NC1CC1)c1cc(-c2ccc(Cl)cc2)nc2ccccc12 | inactive
4 | Cc1ccc(S(=O)(=O)NC(C)c2cccs2)cc1 (stereo not given) | inactive
5 | CCCCn1c(CNC(=O)C23CC4CC(CC(C4)C2)C3)nnc1SCC(=O)Nc1ccc(C)cc1 | 44.7 µM (active)
6 | COc1cc(C(=O)Oc2ccc(C(C)=O)cc2)ccc1C | inactive
7 | Cc1c(Cl)cccc1NC(=O)C1CCCN(c2ncnc3onc(C)c23)C1 (stereo not given) | inactive
8 | C=CCn1c(NCCCOCC)nc2c1c(=O)[nH]c(=O)n2C | inactive
9 | Cc1c(Cl)cccc1NC(=O)C1CCCN(C(=O)c2cnn(-c3ccccc3)c2-n2cccc2)C1 (stereo not given) | 22.4 µM (active)
10 | CCN(C)Cc1cccc(CNC(=O)NC2CC2)c1 | inactive
11 | CCCCNc1oc(/C=C/c2ccc(OCC)cc2)nc1C#N | inactive
12 | CCCCNC(=O)Nc1ccccc1CC(N)=O | inactive
13 | Cc1ccc(C)c(C(C)NC(=S)NCc2ccc(Cl)cc2)c1 (stereo not given) | inactive
14 | Cc1ccn2c(F)c(C(F)(F)F)nc2c1 | inactive
15 | O=C(CSc1ccc2c(c1)OCCO2)Nc1ccc2c(c1)OCCO2 | inactive
16 | CCCn1c2ccccc2c2cnn(CC(=O)N(CC)c3cc(C)ccc3C)c(=O)c21 | 35.5 µM (active)
17 | COc1cc(F)ccc1NC(=O)Cc1nn(C)c(=O)c2ccccc12 | inactive
18 | Cc1nn(-c2ncnc3nc[nH]c23)c2c1C(c1cccc(F)c1)CC(=O)N2 (stereo not given) | inactive
19 | COCCNc1nc(-c2ccccc2)c2cc(Br)ccc2n1 | inactive
20 | Cc1cc(-c2noc(COc3ccc(I)cc3)n2)c2ccccc2n1 | inactive
21 | Cc1cc(O)c2c(C)c(CC(=O)Nc3nc4ccccc4[nH]3)c(=O)oc2c1 | inactive
22 | CC(C)NS(=O)(=O)c1ccc(C(=O)NCC(=O)O)cc1 | inactive
23 | O=C(NC/C(=N/NC(=O)c1cccnc1)c1ccccc1)c1ccccc1 | inactive
24 | Cc1ccc(-n2c(=O)c3sccc3n(CC(=O)N3CCCCC3C)c2=O)cc1C (stereo not given) | inactive
25 | CC(=O)c1c(C)[nH]c(C(=O)C(C)SCc2ccc(Cl)cc2)c1C (stereo not given) | inactive
26 | COc1cc(C2CC(=O)Nc3nc(-c4ccccc4)[nH]c(=O)c32)ccc1OCc1ccc(F)cc1 (stereo not given) | inactive
27 | COc1ccc(-c2nnc(SCCOc3ccc(Cl)cc3Cl)n2C(C)C)cc1 | inactive

Row | Structure (SMILES) | Potency
28 | COc1ccc(-c2csc(N)c2C#N)cc1 | inactive
29 | N#Cc1ncn(CCC(=O)Nc2ccc(F)c(F)c2)n1 | 14.1 µM (active)
30 | O=C(Nc1ccc2nc(N3CCCC3)sc2c1)c1ccc(F)cc1 | inactive
31 | O=C1c2ccccc2C(=Cc2ccc(Cl)cc2)c2ccccc21 | inactive
32 | CCn1nnc(NC(=O)c2cc3ccccc3cc2OC)n1 | inactive
33 | Cc1nn(C)c2c(=O)n(CC(=O)NCc3ccccc3)ccc12 | inactive
34 | CC(C)NC(=O)C1CCC(Cn2c(=O)c3sccc3n(Cc3ccc(F)cc3)c2=O)CC1 (stereo not given) | inactive
35 | COc1cc(CN(C(=S)NCC(=O)NCc2ccccc2Cl)C2CCCC2)cc(OC)c1OC | inactive
36 | Cc1cc(-c2ccccc2)c(-c2nc3ccccc3s2)[nH]1 | inactive
37 | CCCCNC(=O)CSc1c2c(nc3cc(Cl)ccc13)CCCC2 | inactive
38 | N#Cc1cccc(NC(=S)NCCc2ccccc2)c1 | inactive
39 | COc1ccccc1-c1cc(=O)c2cc(C)ccc2o1 | inactive
40 | Cc1ccccc1/C=C1\CCc2ccccc2C1=O | inactive
41 | COc1cccc(CN(C)S(=O)(=O)c2cnn(C)c2)c1OC | inactive
42 | Cc1ccc(CC(=O)NC2(C)CCCc3ccccc32)cc1 (stereo not given) | inactive
43 | O=S1(=O)C=CC(N(Cc2ccccc2)Cc2ccccc2F)C1 (stereo not given) | inactive
44 | CCn1c(SCC(=O)N2CCc3ccccc32)nnc1C(C)NC(=O)c1ccccc1F (stereo not given) | inactive
45 | CCc1ccc(-c2csc(/C(C#N)=C\Nc3ccccc3C)n2)cc1 | inactive
46 | COc1cccc(N=C2NN=C(c3ccc4c(c3)CC(C)N4S(C)(=O)=O)CS2)c1 (stereo not given) | inactive
47 | C(#CCN1CCCCC1)COC(c1ccccc1)c1ccccc1 | inactive
48 | COc1ccc(CNC(=O)/C=C/c2ccc(C)cc2)cc1 | inactive
49 | CCOc1ccc(C(=O)CCC(=O)OCC(=O)c2ccc3c(c2)OCCO3)cc1 | inactive
50 | Cc1cc(NC(=O)c2ccc(F)cc2F)n(CCC#N)n1 | inactive
51 | N#Cc1c(SCC(=O)N2CCCC2)nc(N2CCOCC2)c2c1CCCC2 | inactive
52 | Cc1sc(NC(=O)Cc2ccccc2)c(C#N)c1C | inactive
53 | CCC(=O)c1ccc(C2CCCCC2)cc1 | inactive
54 | COC(=O)c1cc(S(=O)(=O)Nc2ccc(C)c(F)c2)c[nH]1 | inactive

Row | Structure (SMILES) | Potency
55 | Cc1ccc2[nH]c(=O)c(-c3noc(CCCC(=O)NC4CCCCC4)n3)cc2c1 | inactive
56 | Cc1cccc(CC(=O)N2CC(=O)Nc3ccc(F)cc3C2c2ccccc2)c1 (stereo not given) | inactive
57 | Cc1ccc2c(c1)-c1cccc3cccc(c13)C2=O | inactive
58 | CCN(C(=O)C1CCN(c2nc3ccccc3o2)CC1)c1ccc(F)c(F)c1 | inactive
59 | O=C(O)c1ccc(I)c(Br)c1 | inactive
60 | CCCCCCCCc1cnc(-c2ccc(O)cc2)nc1 | inactive
61 | C=CCNCc1ccc(CC)cc1 | inactive
62 | CC(C)c1ccc(NC(=O)CSc2nc3ncc(Cl)cc3[nH]2)cc1 | inactive
63 | COc1ccc(CC(=O)N2CC(=O)Nc3ccc(Br)cc3C2c2ccc(F)cc2)cc1OC (stereo not given) | inactive
64 | O=C(CCC1CCCC1)NCc1ccncc1 | inactive
65 | Cc1cc(NC(=O)C(C)Sc2nc(NC3CC3)c3ccccc3n2)no1 (stereo not given) | inactive
66 | CCn1c(CNC(=O)C23CC4CC(CC(C4)C2)C3)nnc1SCC(=O)Nc1ccc(OC)cc1 | inactive
67 | Cc1cc(C(C)(C)C)cc(C)c1CS(=O)Cc1ccc(F)cc1 (stereo not given) | inactive
68 | Nc1nnnn1Cc1nnc(SCc2ccc(F)cc2)n1-c1ccccc1 | inactive
69 | CCNCc1ccccc1C(F)(F)F | inactive
70 | Cc1cccc(NC(=O)CSc2nnc(CNC(=O)c3cccc(C)c3)n2-c2ccccc2)c1 | inactive
71 | COC(=O)C(C)(NC(=O)CCC(=O)c1ccccc1)c1ccccc1 (stereo not given) | inactive
72 | Cc1nnc(SCC(=O)NCc2ccccc2Cl)c2nn(-c3ccccc3)c(C)c12 | inactive
73 | O=C(c1ccc(Cl)cc1Cl)N(C1CCCCC1)C1CCCCC1 | inactive
74 | COc1cc(OC)cc(-c2nc3nc(C)c(CCC(=O)Nc4ccccc4)c(C)n3n2)c1 | inactive
75 | NC(=O)NNC(=S)Nc1ccc(SC(F)F)cc1 | inactive
76 | CN(Cc1c(F)cccc1Cl)C(=O)c1ccc(NS(C)(=O)=O)cc1 | inactive
77 | COc1ccc(NC(=O)Cc2ccc3c(c2)OCCO3)cn1 | inactive
78 | C(=C\c1ccccc1)/CNC1CC1 | inactive
79 | CC(=O)Oc1c(Cl)cc(Cl)cc1Sc1cc(Cl)cc(Cl)c1OC(C)=O | inactive
80 | Cc1cc(C(=O)O)c(C)n1CC(F)(F)F | inactive
